Experimental data as given in PubChem BioAssay (NCATS).
Inconclusive results are not listed. Calls of active or inactive are those of the source. Unless noted, the call rests on the fitted dose curve; in most records, active means well fitted curve in the direction sought with a large enough effect; inconclusive means small, poorly fitted or top-dose-only effect, or another doubt; inactive means no such curve, though single readings can be large; an effect the other way counts as inactive or inconclusive.

Key:
[1] = biological target: Phosphoglycerate kinase, glycosomal (Trypanosoma brucei brucei) (UniProt P07378); test: qHTS Validation Assay to Find Inhibitors of Phosphoglycerate Kinase (AID 504547);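 further: control wells lack PGK and mark full inhibition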
Chain of Phosphoglycerate kinase, glycosomal (Trypanosoma brucei brucei) (P07378 whole entry, looked up): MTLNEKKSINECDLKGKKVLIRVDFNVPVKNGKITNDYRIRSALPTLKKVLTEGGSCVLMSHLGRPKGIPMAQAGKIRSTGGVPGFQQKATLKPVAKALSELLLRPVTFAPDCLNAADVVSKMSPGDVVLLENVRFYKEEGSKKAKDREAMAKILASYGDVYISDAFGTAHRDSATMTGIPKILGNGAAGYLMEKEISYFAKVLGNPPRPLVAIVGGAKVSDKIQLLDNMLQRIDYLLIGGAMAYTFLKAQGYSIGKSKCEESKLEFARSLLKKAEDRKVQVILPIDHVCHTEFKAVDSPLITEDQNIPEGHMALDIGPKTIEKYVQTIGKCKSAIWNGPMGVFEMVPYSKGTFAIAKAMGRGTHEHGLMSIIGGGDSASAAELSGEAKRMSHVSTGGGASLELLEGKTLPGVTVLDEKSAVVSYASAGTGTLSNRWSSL
In short: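 In TEA buffer (100mM, pH 7.6) containing 5mM MgCl2 and 0.01% Tween-20, the GAPDH-coupled PGK reaction proceeded for 60 minutes at room temperature before a single luminescence reading using Kinase-Glo Plus.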

[2] = biological target: phosphoglycerate mutase (Leishmania major) (UniProt Q4Q090); test: qHTS Validation Assay to Find Inhibitors of Phosphoglycerate Mutase (AID 504548);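 further: end-point luminescence from Kinase-GloPlus after the PGAM reaction; series mostly up to about 58 µM; on the % scale 0 is the no-effect control and ±100 the full control effect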
Chain of phosphoglycerate mutase (Leishmania major) (Q4Q090 1-553): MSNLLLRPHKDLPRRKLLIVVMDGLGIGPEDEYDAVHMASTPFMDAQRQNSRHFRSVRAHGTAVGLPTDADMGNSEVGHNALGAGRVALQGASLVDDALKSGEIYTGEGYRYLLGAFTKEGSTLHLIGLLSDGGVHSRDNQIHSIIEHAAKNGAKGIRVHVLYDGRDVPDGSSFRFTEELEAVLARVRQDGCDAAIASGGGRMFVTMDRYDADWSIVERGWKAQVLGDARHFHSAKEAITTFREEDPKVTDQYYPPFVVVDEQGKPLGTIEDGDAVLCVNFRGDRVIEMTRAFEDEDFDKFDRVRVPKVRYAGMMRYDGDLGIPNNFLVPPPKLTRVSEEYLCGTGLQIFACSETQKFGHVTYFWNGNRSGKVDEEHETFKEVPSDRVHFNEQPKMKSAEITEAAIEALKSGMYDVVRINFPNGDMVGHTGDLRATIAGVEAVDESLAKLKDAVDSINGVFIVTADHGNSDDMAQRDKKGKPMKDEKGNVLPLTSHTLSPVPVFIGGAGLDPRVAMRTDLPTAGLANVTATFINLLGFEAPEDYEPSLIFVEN
In short: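 L. major PGAM (1.25nM final) was added to substrate buffer and pinned compound, incubated 45 minutes at room temperature, then Kinase-GloPlus added; luminescence read after 10 minutes. Buffer: 100 mM TEA pH 7.6, 5 mM MgCl2, 0.01% Tween-20.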

[3] = biological target: Ubiquitin carboxyl-terminal hydrolase 1 (Homo sapiens) (UniProt O94782); test: Inhibitors of USP1/UAF1: Pilot qHTS (AID 504865);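 further: rhodamine fluorescence freed from ubiquitin-rhodamine substrate followed over time; top concentration of the series differs between compounds; on the % scale 0 is the no-effect control and ±100 the full control effect; nearly all actives have a fitted effect of over 35% in size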
Chain of Ubiquitin carboxyl-terminal hydrolase 1 (Homo sapiens) (O94782 whole entry, looked up): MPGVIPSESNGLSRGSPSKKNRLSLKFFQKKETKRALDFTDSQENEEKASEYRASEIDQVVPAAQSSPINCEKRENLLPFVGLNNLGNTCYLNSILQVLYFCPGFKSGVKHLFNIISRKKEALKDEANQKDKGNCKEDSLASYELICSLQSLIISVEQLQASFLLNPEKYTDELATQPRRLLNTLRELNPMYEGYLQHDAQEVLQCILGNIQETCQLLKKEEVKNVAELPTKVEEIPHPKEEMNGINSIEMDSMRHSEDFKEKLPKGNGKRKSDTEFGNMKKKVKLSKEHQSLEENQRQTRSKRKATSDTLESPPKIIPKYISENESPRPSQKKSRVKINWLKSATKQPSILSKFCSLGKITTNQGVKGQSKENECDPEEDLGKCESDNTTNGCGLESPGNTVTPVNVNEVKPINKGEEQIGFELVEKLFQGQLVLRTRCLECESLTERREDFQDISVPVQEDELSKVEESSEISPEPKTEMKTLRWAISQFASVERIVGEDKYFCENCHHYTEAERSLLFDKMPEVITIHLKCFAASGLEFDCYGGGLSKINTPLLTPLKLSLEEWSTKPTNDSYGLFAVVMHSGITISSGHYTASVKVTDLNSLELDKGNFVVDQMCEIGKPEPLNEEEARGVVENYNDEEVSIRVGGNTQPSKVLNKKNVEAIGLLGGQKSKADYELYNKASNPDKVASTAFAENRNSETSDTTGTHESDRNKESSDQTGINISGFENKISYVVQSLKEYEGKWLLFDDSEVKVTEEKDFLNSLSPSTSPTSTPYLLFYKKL
In short: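 USP1/UAF1 complex (1nM) preincubated with compound 15 min at room temperature, then Ub-Rho substrate (150nM final) added. Fluorescence read kinetically at 480/540 nm, 6 reads every 60 seconds. Buffer: 50mM HEPES pH 7.8, 0.5mM EDTA, 0.1 mg/ml BSA, 1mM TCEP, 0.01% Tween-20.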

[4] = biological target: Voltage-gated inwardly rectifying potassium channel KCNH2 (Homo sapiens) (UniProt Q12809); test: qHTS Assay for Small Molecule Inhibitors of the Human hERG Channel Activity (AID 588834);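 further: potency means the concentration at half of the fitted maximal effect; lower thallium flux fluorescence means stronger hERG block; nearly all actives have a fitted effect of over 50% in size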
In short: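 In hERG-transduced U2OS cells, dye-loaded for 1 hr at room temperature in dark, test compounds incubated 10 min at 37 °C before thallium stimulation. AC50 values derived by Hill modelling of concentration-response.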

[5] = biological target: Glutaminase kidney isoform, mitochondrial (Homo sapiens) (UniProt O94925); test: qHTS for Inhibitors of Glutaminase (GLS): LOPAC Validation (AID 624146);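 further: glutamate product detected by oxidase and peroxidase coupled Amplex red fluorescence gain; series mostly up to about 46 µM; on the % scale 0 is the no-effect control and ±100 the full control effect; nearly all actives have a fitted effect of over 60% in size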
Chain of Glutaminase kidney isoform, mitochondrial (Homo sapiens) (O94925 whole entry, looked up, canonical isoform): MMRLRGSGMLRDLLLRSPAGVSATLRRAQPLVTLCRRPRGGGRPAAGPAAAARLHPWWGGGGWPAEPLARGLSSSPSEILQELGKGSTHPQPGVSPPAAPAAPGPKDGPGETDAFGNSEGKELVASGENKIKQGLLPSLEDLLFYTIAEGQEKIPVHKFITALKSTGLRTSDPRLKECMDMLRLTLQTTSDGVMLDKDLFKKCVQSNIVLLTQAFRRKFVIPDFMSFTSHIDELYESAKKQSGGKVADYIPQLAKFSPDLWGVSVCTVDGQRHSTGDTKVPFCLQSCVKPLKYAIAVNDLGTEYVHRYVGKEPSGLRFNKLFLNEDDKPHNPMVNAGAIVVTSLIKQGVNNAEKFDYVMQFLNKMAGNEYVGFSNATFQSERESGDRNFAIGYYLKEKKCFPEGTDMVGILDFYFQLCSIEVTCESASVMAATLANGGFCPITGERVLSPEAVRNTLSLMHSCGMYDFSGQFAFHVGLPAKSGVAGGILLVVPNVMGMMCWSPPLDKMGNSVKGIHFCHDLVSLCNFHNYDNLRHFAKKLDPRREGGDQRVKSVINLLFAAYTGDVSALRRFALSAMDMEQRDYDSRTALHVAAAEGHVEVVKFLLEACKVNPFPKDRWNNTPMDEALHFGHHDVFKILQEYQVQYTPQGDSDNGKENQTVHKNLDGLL
In short: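 Glutamate formation by hKGA was monitored fluorometrically using coupled glutamate oxidase, HRP and Amplex Red. Substrate was added as 1 mM L-glutamine solution; incubation was 30 min at RT after an initial read.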

[6] = qHTS of Trypanosoma Brucei Inhibitors: LOPAC Validation (AID 624147); further: 0% is about no effect
In short: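 Luminescent Kinase-Glo Plus end-point after 45 min room-temperature reaction of T. brucei pyruvate kinase started with 130 uM ADP (final). Buffer TEA 50 mM pH 7.2 with KCl, MgCl2, BSA, Tween-20; titration-based qHTS with fitted concentration-effect curves.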

[7] = biological target: Glucagon-like peptide 1 receptor (Homo sapiens) (UniProt P43220); test: qHTS of GLP-1 Receptor Agonists: LOPAC Validation (AID 624148);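 further: 0% is about no effect; higher luminescence signal means agonism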
In short: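 HEK293 cells stably co-expressing a cAMP-responsive luciferase reporter and a hypersensitive GLP-1R were plated 12 h at 37 °C and exposed to compounds for 4-6 hr at 37 °C, 5% CO2. Luminescence was read 12 min after adding detection reagent.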

[8] = qHTS of Nrf2 Activators: LOPAC Validation (AID 624149); further: 0% is about no effect
In short: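 Following overnight seeding in 5% FBS OPTI-MEM, AREc32_Fluc cells receive compounds for a 24 hr incubation at 37 deg C with 5% CO2. Steady-Glo is added, and after 30 min at RT luminescence is recorded.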

[9] = HTS Assay for Allosteric Antagonists of the Human D2 Dopamine Receptor: Hit Validation in HTRF (AID 624455);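 further: stable D1 dopamine receptor cell line scored for blocking the D1 response; on the % scale 0 is the no-effect control and ±100 the full control effect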
In short: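 Validation of hits used D1 receptor stably expressed in cells with HTRF detection of response inhibition; origin screen measured calcium flux following EC80 dopamine in a force-coupled, inducible Hek293 Trex D2 cell line.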

[10] = biological target: T1, Hexokinase-4 (Homo sapiens) + Glucokinase regulatory protein (Homo sapiens) (UniProt P35557+Q14397); test: qHTS assay for inhibitors of recombinant human GCK-GKRP interaction: Diaphorase-coupled assay (AID 743205)
T1 sequence (P35557 whole entry, looked up): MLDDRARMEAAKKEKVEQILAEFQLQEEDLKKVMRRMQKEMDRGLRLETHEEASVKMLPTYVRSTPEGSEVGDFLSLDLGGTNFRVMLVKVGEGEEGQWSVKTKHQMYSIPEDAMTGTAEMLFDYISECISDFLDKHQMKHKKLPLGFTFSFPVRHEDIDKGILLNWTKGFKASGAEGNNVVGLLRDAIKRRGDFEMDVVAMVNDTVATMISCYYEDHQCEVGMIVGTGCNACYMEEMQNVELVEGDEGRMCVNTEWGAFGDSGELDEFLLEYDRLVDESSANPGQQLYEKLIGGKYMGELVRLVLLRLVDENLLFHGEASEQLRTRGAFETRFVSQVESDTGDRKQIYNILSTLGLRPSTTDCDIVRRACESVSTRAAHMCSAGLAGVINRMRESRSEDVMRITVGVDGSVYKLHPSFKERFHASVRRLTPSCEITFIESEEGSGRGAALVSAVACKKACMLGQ
T1 sequence (Q14397 whole entry, looked up): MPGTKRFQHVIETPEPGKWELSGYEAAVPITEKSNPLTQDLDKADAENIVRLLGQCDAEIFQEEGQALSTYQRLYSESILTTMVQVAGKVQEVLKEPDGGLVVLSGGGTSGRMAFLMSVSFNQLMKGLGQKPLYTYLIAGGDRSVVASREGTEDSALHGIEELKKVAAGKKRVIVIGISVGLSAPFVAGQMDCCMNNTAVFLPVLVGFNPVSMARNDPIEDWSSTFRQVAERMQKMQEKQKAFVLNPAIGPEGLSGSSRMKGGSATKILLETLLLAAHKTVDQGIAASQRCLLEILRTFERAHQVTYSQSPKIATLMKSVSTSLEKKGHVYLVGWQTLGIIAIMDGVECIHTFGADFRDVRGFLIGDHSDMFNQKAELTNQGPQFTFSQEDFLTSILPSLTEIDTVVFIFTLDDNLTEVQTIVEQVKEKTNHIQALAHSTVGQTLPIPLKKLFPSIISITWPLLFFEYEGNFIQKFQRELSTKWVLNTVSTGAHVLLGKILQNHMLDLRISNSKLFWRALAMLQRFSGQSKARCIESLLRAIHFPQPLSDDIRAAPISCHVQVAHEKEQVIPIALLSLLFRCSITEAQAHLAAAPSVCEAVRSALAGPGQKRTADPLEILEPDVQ
In short: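 GST-GCK (10 nM) with FLAG-GKRP (10 nM), 5 mM glucose and 0.4 mM ATP in pH 7.6 Hepes; compounds preincubated 20 min with substrate. G6PDH/diaphorase coupling converts resazurin to resorufin, read kinetically (ex 525/em 590 nm) for 30 min.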

[11] = biological target: T1, Hexokinase-4 (Homo sapiens) + Glucokinase regulatory protein (Homo sapiens); test: qHTS assay for inhibitors of recombinant human GCK-GKRP interaction: HTRF assay (AID 743207);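 further: 0% = DMSO with GCK present and -100% = DMSO wells lacking GCK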
In short: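 GST-GCK and FLAG-GKRP (5 nM each) were combined with 2 uM S6P in pH 7.1 Hepes/MgCl2/KCl/DTT buffer, then compound and anti-FLAG XL665/anti-GST K antibodies were added. After 60 min at room temperature, HTRF 665/615 nm emission was read.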

[12] = qHTS Assay for Identifying Gametocytocidal Compounds (AID 743244);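 further: on the % scale 0 is the no-effect control and ±100 the full control effect; actives lower the fluorescent signal which means gametocytes are killed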; conditions: P. falciparum 3D7 stage III-V gametocytes, alamarBlue, 72 h; max response: stronger effect = lower value
In short: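 Late gametocytes (III–V), P. falciparum 3D7; 72 h drug, then 24 h alamarBlue; resazurin reduction read by fluorescence.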

[13] = Natriuretic polypeptide receptor (hNpr1) antagonism - Pilot counterscreen GloSensor control cell line (AID 1347045; calls by dose curve; further: series mostly up to about 38 µM; on the % scale 0 is the no-effect control and ±100 the full control effect)
In short: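 The SNP-driven cGMP luminescence signal (50 uM, 20 min, room temperature) was measured in GloSensor HEK293 control cells. Compounds were tested as a LOPAC titration series and preincubated for 30-50 min.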

[14] = biological target: Atrial natriuretic peptide receptor 1 (Homo sapiens) (UniProt P16066); test: Natriuretic polypeptide receptor (hNpr1) antagonism - Pilot screen (AID 1347049; calls by dose curve;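 further: HEK293 cells with hNpr1 and GloSensor cGMP luciferase stimulated by 0.1 nM hNppA; agonist-evoked cGMP luminescence read 20 min after hNppA addition; series mostly up to about 58 µM; on the % scale 0 is the no-effect control and ±100 the full control effect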)
Chain of Atrial natriuretic peptide receptor 1 (Homo sapiens) (P16066 whole entry, looked up): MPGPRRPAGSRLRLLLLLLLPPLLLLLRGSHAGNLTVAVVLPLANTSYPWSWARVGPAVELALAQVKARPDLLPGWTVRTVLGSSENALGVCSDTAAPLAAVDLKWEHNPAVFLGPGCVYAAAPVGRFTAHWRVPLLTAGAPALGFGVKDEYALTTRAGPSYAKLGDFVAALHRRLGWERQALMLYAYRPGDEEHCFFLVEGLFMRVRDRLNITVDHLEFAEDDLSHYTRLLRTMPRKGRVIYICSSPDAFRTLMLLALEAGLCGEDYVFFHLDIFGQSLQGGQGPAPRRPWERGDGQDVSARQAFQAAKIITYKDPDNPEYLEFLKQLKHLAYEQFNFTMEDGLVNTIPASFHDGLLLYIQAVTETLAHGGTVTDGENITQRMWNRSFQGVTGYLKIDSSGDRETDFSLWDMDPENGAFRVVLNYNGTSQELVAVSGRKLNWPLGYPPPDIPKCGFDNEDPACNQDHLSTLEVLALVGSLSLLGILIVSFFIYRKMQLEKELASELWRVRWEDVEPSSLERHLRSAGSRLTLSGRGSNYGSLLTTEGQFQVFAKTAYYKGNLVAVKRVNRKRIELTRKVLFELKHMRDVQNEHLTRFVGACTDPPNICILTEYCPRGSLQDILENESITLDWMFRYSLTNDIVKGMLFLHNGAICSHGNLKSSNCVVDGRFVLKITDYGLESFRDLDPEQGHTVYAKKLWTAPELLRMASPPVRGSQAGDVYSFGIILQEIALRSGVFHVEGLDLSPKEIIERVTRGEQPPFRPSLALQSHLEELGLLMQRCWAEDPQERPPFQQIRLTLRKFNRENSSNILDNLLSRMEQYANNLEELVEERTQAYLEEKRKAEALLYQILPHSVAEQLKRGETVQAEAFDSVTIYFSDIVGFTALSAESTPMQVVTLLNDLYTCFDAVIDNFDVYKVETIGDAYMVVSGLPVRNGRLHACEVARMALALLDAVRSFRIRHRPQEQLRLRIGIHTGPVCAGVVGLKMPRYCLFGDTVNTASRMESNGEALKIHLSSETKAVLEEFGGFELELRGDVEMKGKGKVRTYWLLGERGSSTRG
In short: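 Cells expressing receptor plus cGMP biosensor are seeded and incubated overnight at 37C, then loaded with GloSensor reagent (2% final) at room temperature for 2 h. Library compounds go on for 30 min. A pre-read precedes agonist (hNppA, 0.1 nM final) and a 20-min readout.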

[15] = biological target: Atrial natriuretic peptide receptor 2 (Homo sapiens) (UniProt P20594); test: Natriuretic polypeptide receptor (hNpr2) antagonism - Pilot subtype selectivity assay (AID 1347050; calls by dose curve; further: on the % scale 0 is the no-effect control and ±100 the full control effect)
In short: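 Read-out: GloSensor luminescence (CCD imager), baseline vs post-stimulation. HEK293 cells expressing hNpr2; compounds pre-incubated 30-50 min at ambient temperature; hNppC 1 nM final, 20 min.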

[16] = test system: Zika virus NS2B-NS3 protease; test: Primary screen GU AMC qHTS for Zika virus inhibitors (AID 1347154);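 further: 0% = no-inhibitor control and -100% = no-enzyme control; nearly all actives have a fitted effect of over 70% in size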
In short: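 Unlinked Zika NS2B hydrophilic domain/NS3 protease domain noncovalent complex (25 nM final) in 10 mM Tris-HCl pH 8.0, 0.01% Tween 20, with AMC peptide substrate. Fluorescence (ex 340, em 450 nm) change over 15 min, room temperature; percent inhibition fitted to 4-parameter Hill equation.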

[17] = Validation qHTS assay for inhibitors of Activation Induced Cytidine Deaminase (AID): UDG Counterscreen signal (AID 1347427); further: 0% is about no effect
In short: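 Fluorescence at 560 nm excitation, 665 nm emission reports UDG signal after 250 mM NaOH (2x) addition and 30 min. Enzymes (AID 1 uM, UDG 2 U/mL, at 4/3x) preincubated 10 min with compound, then 4 h with 4x 250 nM DJC20/DJC23 substrate at room temperature.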

[18] = biological target: Single-stranded DNA cytosine deaminase (Homo sapiens) (UniProt Q9GZX7); test: Validation qHTS assay for inhibitors of Activation Induced Cytidine Deaminase (AID): AID signal (AID 1347429); further: on the % scale 0 is the no-effect control and ±100 the full control effect
Chain of Single-stranded DNA cytosine deaminase (Homo sapiens) (Q9GZX7 whole entry, looked up): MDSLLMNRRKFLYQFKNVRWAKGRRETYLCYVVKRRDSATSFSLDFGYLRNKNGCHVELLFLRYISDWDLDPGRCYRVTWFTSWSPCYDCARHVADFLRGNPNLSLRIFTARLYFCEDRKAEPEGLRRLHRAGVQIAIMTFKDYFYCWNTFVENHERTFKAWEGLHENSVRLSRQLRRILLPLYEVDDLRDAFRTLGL
In short: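 Compounds (up to 114 uM final) are tested against AID plus UDG using DJC20/DJC23 FRET substrate. Reactions incubate 4 hr at room temperature, receive NaOH for 30 min, and are read at Ex 540/Em 590 nm.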

C1CCC(N=C(NC23CC4CC(CC(C4)C2)C3)N2CCOCC2)CC1
active: Potency [4] 11.2 µM
inactive: Potency [1] | outcome [2] | Potency [3] | Potency [5] | outcome [6] | outcome [7] | outcome [8] | outcome [9] | outcome [10] | outcome [11] | max response [12] 10.5% | Potency [13] | Potency [14] | Potency [15] | Potency [16] | outcome [17] | Potency [18]
